An excerpt weighted towards active compounds, which were near 6.2% of everything screened.
HCMV antiviral: inhibitors of human cytomegalovirus | HFF cells, HCMV-luciferase reporter, 72 h; active compounds read low | activity change, negative = inhibition, % at 57.5 µM | actives 4.5% (n = 410,000) | AID 1259415; in the data active = activity change below about -60%; inconclusive = no clear call, values can overlap the other calls; inactive = above about -39%
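Two compound doses tested in HFFs infected with HCMV-luciferase, MOI 1 PFU/cell, 72 h at 37C. Lysate luminescence read with OneGlo; data normalized against buffer-only and 10uM Salinomycin inhibitor controls.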
LASV entry inh: blocks Lassa virus binding to or entry into cells; Lassa virus pseudotype entry inhibition, cell reporter; Potency, µM (highest dose often 37.9 µM), for inactives: at the top dose activity change, negative = inhibition, hits mostly inhibitors; actives 1.2% (n = 300,000); AID 540256; calls by dose curve; tested in HEK293 cells; also: potency is read from the fitted curve at half-maximal effect; nearly all actives have a fitted effect of over 50% in size
MARV entry inh: Marburg virus entry inhibition | AID 540276 | Potency, µM (series often up to 37.8 µM), without a hit: at the top dose activity change, negative = inhibition, usual class: inhibitors | actives 1.8% (n = 300,000) | Marburg virus pseudotyped entry inhibition, cell reporter; calls by dose curve; tested in HEK293 cells; also: potency is read from the fitted curve at half-maximal effect
FMDV inh: foot and mouth disease virus antiviral activity; FMDV antiviral cell-based qHTS; Potency, µM (top dose mostly 57.9 µM), inactives show at the top dose activity change, negative = inhibition, most hits filed as inhibitors; actives 1.2% (n = 410,000); AID 1159524; calls by dose curve; tested in HEK293T cells; also: read-out not given here; potency is read from the fitted curve at half-maximal effect; nearly all actives have a fitted effect of over 45% in size
Starred values were filed as active, the others as inactive; ! = repeats disagree; [ ] = remark or other dose. % is scaled to controls: 0 for no effect and ±100 for the full control effect.

`COc1ccc(CCN2C(=O)c3[nH]nc(-c4ccccc4O)c3C2c2cccc(O)c2)cc1OC` (stereo unspecified) gave HCMV antiviral 90, LASV entry inh inconclusive, MARV entry inh 7% and FMDV inh -25%.
Screening CC(SCc1ccccc1)C(=O)N/N=C/c1cc2c(cc1Br)OCO2 (stereo unspecified) returned HCMV antiviral -39, LASV entry inh 23µM*, MARV entry inh inconclusive and FMDV inh -23%.
`CC1CCCCC12NC(=O)N(CC(=O)OCc1ccc(Br)cc1)C2=O` (stereo unspecified) gave HCMV antiviral active and FMDV inh inconclusive.
`CCN(Cc1ccncc1)C(=O)C1CCN(S(=O)(=O)c2cccs2)CC1` gave HCMV antiviral -107*, LASV entry inh inconclusive, MARV entry inh 6% and FMDV inh 10%.
Screening COc1cccc(CC(=O)Nc2c(C(=O)N3CCN(c4ccccc4)CC3)oc3ccccc23)c1 returned HCMV antiviral -10, LASV entry inh 20%[46.1 µM], MARV entry inh -10%[46.1 µM] and FMDV inh 48%.
`OCCN1CCN(c2ncnc3ccc(Br)cc23)CC1` gave HCMV antiviral -78* and FMDV inh -24%.
Cc1cc(N2CCN(C(=O)Nc3ccc(F)cc3F)CC2)c2ccccc2n1 was read as LASV entry inh inconclusive, MARV entry inh -17% and FMDV inh -23%.
For Cn1nnnc1Sc1ncnc2scc(-c3cc4ccccc4o3)c12 the results were HCMV antiviral -100* and FMDV inh 18µM*.
CC(C)n1nc(C(=O)NCc2ccc3c(c2)OCO3)c2ccccc2c1=O was read as HCMV antiviral -25, LASV entry inh -17%, MARV entry inh -5% and FMDV inh -17%.
Screening COC(=O)c1cc(S(=O)(=O)NCC2CCN(CCc3cccs3)CC2)c[nH]1 returned HCMV antiviral -24 and FMDV inh 2%.
`FC(F)(F)c1cccc(-c2n[nH]c3ccnc(-c4ccsc4)c23)c1` gave HCMV antiviral -60*.
Screening COc1cccc(-c2cc(C(=O)Nc3ccc(N(C)C(C)=O)cc3)c3cc(Br)ccc3n2)c1 returned HCMV antiviral -97* and FMDV inh inconclusive.
Screening CC1CCCCN1C(=O)Cn1cc(C=O)c2ccccc21 (stereo unspecified) returned HCMV antiviral -23, LASV entry inh 8%, MARV entry inh 16% and FMDV inh -2%.
Screening O=C1NC(=S)NC(=O)C1=Cc1ccc(Br)s1 returned HCMV antiviral -100* and FMDV inh inconclusive.
`Clc1ccc(-c2nc3ccccn3c2CN2CCCCC2)cc1` gave HCMV antiviral -77* and FMDV inh inconclusive.
Cc1ncc([N+](=O)[O-])n1CCOC(=O)c1cc(Cl)cc(Cl)c1N was read as HCMV antiviral -11, LASV entry inh -3%, MARV entry inh -9% and FMDV inh -22%.
Screening O=C(Nc1nc(-c2cccs2)cs1)c1ccc(Cl)cc1 returned HCMV antiviral 3, LASV entry inh inconclusive, MARV entry inh inconclusive and FMDV inh -34%.
CCc1ccc(N2C(=O)NC(=O)/C(=C\C=C\c3ccco3)C2=O)cc1 was read as HCMV antiviral -77* and FMDV inh 25µM*.
`CCCc1cnc(NCCNCC(O)COc2ccc(Cl)c(Cl)c2)nc1` (stereo unspecified) gave HCMV antiviral -98*, LASV entry inh -28%, MARV entry inh inconclusive and FMDV inh inconclusive.
`O=C1CN(S(=O)(=O)c2ccccc2)CCN1` gave HCMV antiviral 12, LASV entry inh -2%, MARV entry inh 4% and FMDV inh 17%.
CCn1c(N)nc2c1c(=O)n(C)c(=O)n2C was read as HCMV antiviral 7, MARV entry inh -3% and FMDV inh -21%.
`CCc1ccc(NC(=O)C2CCN(S(=O)(=O)c3cnc[nH]3)CC2)cc1` gave HCMV antiviral active and FMDV inh -27%.
`O=C(Cc1csc(NC(=O)Nc2cccc(Cl)c2)n1)NCc1cccnc1` gave HCMV antiviral -15, LASV entry inh 0%, MARV entry inh -5% and FMDV inh -8%.
For COC(=O)N/N=C/c1c(C)c(C(=O)c2ccc(F)cc2)n2ccccc12 the results were HCMV antiviral -25, LASV entry inh inconclusive, MARV entry inh inconclusive and FMDV inh 35µM*.
For Cc1cc(Nc2ccc(F)cc2C)n2nc(C)nc2n1 the results were HCMV antiviral 18 and FMDV inh -7%.
O=C(COc1ccc2ccccc2c1)N1CCN(C2CCN(Cc3ccccc3)CC2)CC1 was read as HCMV antiviral 10, LASV entry inh -27%, MARV entry inh inconclusive and FMDV inh -28%.
`CCN1CCN(C2=C(NS(=O)(=O)c3ccccc3)C(=O)c3ccccc3C2=O)CC1` gave HCMV antiviral -62* and FMDV inh inconclusive.
`COc1ccc(-n2cc(CNCC3CCOCC3)c(-c3cccc(F)c3)n2)cc1` gave HCMV antiviral -89* and FMDV inh 12%.
Screening Cc1ccc(C)c(N2CCN(C(=O)CCCN3C(=S)NC(C)(C)CC3C)CC2)c1 (stereo unspecified) returned HCMV antiviral -64*, LASV entry inh inconclusive, MARV entry inh inconclusive and FMDV inh 22µM*.
For O=c1c2ccccc2sn1-c1cccc(Cl)c1 the results were HCMV antiviral -28 and FMDV inh 2%.
Screening Cc1ccc(C(=O)n2c(N)nc3ccccc32)cc1 returned HCMV antiviral inconclusive, LASV entry inh inconclusive, MARV entry inh 7.9µM* and FMDV inh 10µM*.
`Cc1cccc2c1-c1sc(C(=O)NCc3ccccc3Cl)cc1CO2` gave HCMV antiviral -5, MARV entry inh inconclusive and FMDV inh 40%.
CC1CCCN(c2ncnc3c2cnn3-c2ccc(F)cc2)C1 (stereo unspecified) was read as HCMV antiviral -80*, LASV entry inh -5%[46.1 µM] and FMDV inh 18µM*.
For COc1ccc(C(=O)OCc2ccccc2F)cc1S(=O)(=O)N1CCCC1 the results were HCMV antiviral -97*, LASV entry inh -11%, MARV entry inh inconclusive and FMDV inh -2%.
`O=C(NCc1ccccc1)C1CCCN(C(=O)NCc2ccccc2)C1` (stereo unspecified) gave HCMV antiviral 9, LASV entry inh 2%[46.1 µM], MARV entry inh 19%[46.1 µM] and FMDV inh 17%.
Screening O=C(NNc1ccc([N+](=O)[O-])cc1)c1ccccc1Cl returned HCMV antiviral -86* and FMDV inh 4%.
Cc1cccc(NC(=O)c2sc3nc(C)nc(N4CCOCC4)c3c2C)c1 was read as HCMV antiviral -22 and FMDV inh -12%.
N#C/C(=C\c1c(N2CCCCC2)nc2ccccn2c1=O)C(=O)NC1CCS(=O)(=O)C1 (stereo unspecified) was read as HCMV antiviral 7, LASV entry inh 9%, MARV entry inh 3% and FMDV inh -9%.
`C#CCSc1nc(-c2ccccc2)cc(-c2ccccc2)c1C#N` gave HCMV antiviral -17, LASV entry inh -1%[46.1 µM], MARV entry inh -11%[46.1 µM] and FMDV inh -10%.

Bioassay records (PubChem BioAssay)
